# Assay outcomes (PubChem BioAssay)
# This is a sample that favours compounds with a hit; in the whole collection about 6.6% have one here.
# MCF10A rereplic: induces DNA re-replication in MCF 10a normal breast cells. MCF 10A DNA re-replication, Hoechst nuclear intensity, 48 h. Potency, µM (top dose mostly 46.1 µM), for inactives: top-dose activity, positive = re-replication, hits mostly activators. actives 2.9% (n = 350,000). AID 624296; also: % of control where 0% means no effect; nearly all actives have a fitted effect of over 50% in size
# RGS4 inhibitor: blocks human RGS4-accelerated GTP hydrolysis; P49798; Potency, µM (doses to about 114 µM), inactives show top-dose activity change, negative = inhibition, actives largely listed as inhibitors; Transcreener GDP fluorescence polarization, RGS4-accelerated GTP hydrolysis; actives 0.039% (n = 390,000); also: % is scaled to controls: 0 for no effect and ±100 for the full control effect; nearly all actives have a fitted effect of over 75% in size
# Target sequence (P49798 whole entry, looked up): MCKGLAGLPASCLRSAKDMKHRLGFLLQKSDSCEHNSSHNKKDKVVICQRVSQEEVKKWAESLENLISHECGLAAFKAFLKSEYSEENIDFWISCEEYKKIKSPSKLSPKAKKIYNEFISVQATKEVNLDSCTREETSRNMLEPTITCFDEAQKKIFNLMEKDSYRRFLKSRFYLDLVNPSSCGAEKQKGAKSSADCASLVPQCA
#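 MLSMR compounds (23 nl, pin-transferred) preincubated 10 min at room temperature with a 500nM (2x) first reagent, then RGS4 at 900nM (2x) plus Transcreener GDP mix added; fluorescence polarization (620/688 nm) read before and after 90 min at 30 °C.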
# KB-V1 MDR tox: KB-V1 MDR subline cytotoxicity | KB-V1 MDR cells viability, CellTiter-Glo, 72 h | Potency, µM (highest dose often 46.1 µM), usual class: cytotoxic | actives 3.4% (n = 400,000) | AID 1347076; also: % is scaled to controls: 0 for no effect and ±100 for the full control effect; nearly all actives have a fitted effect of over 60% in size
#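 KB-V1 MDR subline cells in DMEM (phenol-red free, 10% FBS) exposed to compounds in qHTS concentration series for 72 h at 37 degrees C. Viability read by CellTiter-Glo luminescence; concentration-effect curves fitted after normalization and correction.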
# SW480 rereplic: DNA re-replication induction in SW480 cells. actives 1.8% (n = 340,000). AID 624297. SW480 DNA re-replication, Hoechst DNA content imaging, 48 h. Potency, µM (highest dose often 46.1 µM), for the others: at the highest dose re-replication activation, usual class: activators; also: % of control where 0% means no effect; nearly all actives have a fitted effect of over 55% in size
#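 First, 250 cells per well were seeded. Next, compound or vehicle (23 nL) was pinned in, plates sat 48 hr at 37 C. Finally Hoechst was added for 40 min before fluorescence scanning.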
# KB-3-1 cytotox: kills parental KB-3-1 adenocarcinoma cells; KB-3-1 viability, CellTiter-Glo ATP luminescence, 72 h; Potency, µM (highest dose often 46.1 µM), actives largely listed as cytotoxic; actives 1.4% (n = 400,000); also: % is scaled to controls: 0 for no effect and ±100 for the full control effect; nearly all actives have a fitted effect of over 60% in size
#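 Parental KB-3-1 adenocarcinoma cells in phenol-red-free DMEM with 10% FBS were pin-treated with compounds at several concentrations, incubated 72 h at 37 °C, and viability read by CellTiter-Glo luminescence; concentration-effect curves were fitted after normalization.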
# PTAP TSG101 blk: blocks PTAP/TSG101 interaction to inhibit HIV-1 budding. Potency, µM (titrated, usually from 115 µM), for inactives: at the top dose activity change, negative = inhibition, actives largely listed as inhibitors. 340,000 tested, under 10 active. Fluorescence polarization, FITC-PTAP peptide / Tsg101 binding; active = well fitted inhibition curve with a large enough effect in the main read-out, with a control signal flat, not every such curve was filed as active; inconclusive = small, poorly fitted or top-dose-only effect, or effect the other way, or a change in a side signal; inactive = no such curve, though single readings can be large or run the other way; also: % of control where 0% means no effect
# Target sequence (Q99816 whole entry, looked up): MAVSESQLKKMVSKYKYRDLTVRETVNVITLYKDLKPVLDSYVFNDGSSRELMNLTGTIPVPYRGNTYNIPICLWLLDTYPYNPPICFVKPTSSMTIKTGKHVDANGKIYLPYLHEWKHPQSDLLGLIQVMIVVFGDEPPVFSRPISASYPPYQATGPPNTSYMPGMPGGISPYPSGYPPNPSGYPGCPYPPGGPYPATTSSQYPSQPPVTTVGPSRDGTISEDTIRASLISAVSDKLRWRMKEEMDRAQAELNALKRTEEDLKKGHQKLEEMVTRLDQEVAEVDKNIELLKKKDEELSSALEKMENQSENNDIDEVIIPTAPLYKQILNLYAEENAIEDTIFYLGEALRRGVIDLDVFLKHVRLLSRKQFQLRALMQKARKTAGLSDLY
#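 FP read-out: FITC-PTAP peptide, 50 nM final, binding Tsg101 binding domain, 10 uM final; 20 min, r.t.; 10 mM HEPES pH 7.5, 0.15 M NaCl, 0.01% Tween 20, 3 mM EDTA, 0.1 mM TCEP.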
# Active calls of the source: *; i = inactive; ? = inconclusive; nt = no result shown; ! = a repeat was not active; [ ] = another dose, or the depositor's remark. Unless noted, calls follow the shape of the dose curve; as a rule, active = well fitted curve in the direction sought with a large enough effect; inconclusive = small, poorly fitted or top-dose-only effect, or another doubt; inactive = no such curve, though single readings can be large; an effect the other way counts as inactive or inconclusive. Potency is read from the fitted curve at half-maximal effect.
SMILES,MCF10A rereplic,RGS4 inhibitor,KB-V1 MDR tox,SW480 rereplic,KB-3-1 cytotox,PTAP TSG101 blk
CC(C)c1ccc(NC(=O)c2snc3ccc(Cl)cc23)cc1,?,-25%,?,?,0.052µM*,0%
Cc1cccc(OCCSc2nnc(-c3ccoc3C)n2C)c1,12%,-14%,18µM*,-4%,i,-3%
CCOc1cc2[nH]c(=O)n(CCCC(=O)N3CCN(c4ccc(OC)cc4)CC3)c(=O)c2cc1OCC,nt,22%,i,nt,i,nt
COc1ccc(N2CCN(C(=O)C3CCCN(S(=O)(=O)c4ccc5c(c4)oc(=O)n5C)C3)CC2)cc1 (stereo unspecified),1%,9%,i,-16%,i,-5%
O=C(COC(=O)c1ccc2c(c1[N+](=O)[O-])C(=O)c1ccccc1C2=O)NC1CC1,?,-14%,i,?,?,-14%
CCOC(=O)c1cccc(NC(=O)c2cnc(N3CCCCC3)c3ccccc23)c1,nt,1%,i,nt,?,nt
Cc1ccccc1NC(=O)c1nc(S(C)(=O)=O)ncc1Cl,?,?,i,?,i,-1%
CC(C)(C)c1nnc(NC(=O)Cc2ccccc2[N+](=O)[O-])s1,13%,-19%,?,1%,?,0%
CC(C)c1c(C(=O)N/N=C/c2ccc(OCc3ccccc3)cc2)nnn1-c1nonc1N,11%,4%,i,?,i,-1%
Cc1ccc(Cn2ccc(NC(=O)c3noc4c3CCCC4)n2)cc1,-9%,-27%,i,3%,i,-9%
Cc1nc(C)c(CCNS(=O)(=O)c2ccc(C)c(C)c2)s1,nt,-18%,21µM*,nt,?,nt
CCSc1nc(N)c(C#N)c(-c2ccccc2Cl)c1C#N,?,-34%,21µM*,-12%,i,-2%
O=C(NCC1CCCO1)C1CCN(C2CCN(C(=O)CC3CCCC3)CC2)CC1 (stereo unspecified),-8%,15%,i,-5%,?,-2%
C(=N\Nc1nc(Nc2ccccc2)nc(N2CCOCC2)n1)/c1c[nH]c2ccccc12,16µM*,-5%,23µM*,0.82µM*,?,-8%
COc1cc(Cl)c(C)cc1Nc1nc2ccccc2c2nnc(C)n12,nt,-10%,i,nt,i,nt
O=C(/C=C/Sc1ccccc1)c1ccccc1,5.2µM*,?,i,21µM*,i,0%
CC(=O)c1ccc(Nc2nc3ccccc3nc2NS(=O)(=O)c2cccs2)cc1,15µM*,-8%,?,-6%,?,-4%
Clc1ccc(CN2CCN(c3ncccn3)CC2)c(Cl)c1,23µM*,13%,i,?,i,1%
CCOC(=O)[C@@H](C)N(Cc1ccc(OC)cc1)S(=O)(=O)N(Cc1ccccc1)[C@H](C(=O)OC)C(C)C,?,16%,9.2µM*!,2%,?,-5%
O=C(Cc1ccccc1)N/N=C/c1ccc([N+](=O)[O-])s1,?,-2%,15µM*,?,?,0%
CCCNC(=S)Nc1ccc(Br)cc1,14%,5%,i,-2%,i,-1%
CCn1cc(CN2CCC(C(=O)Nc3ccc(Oc4ccccc4F)cc3)CC2)c(C)n1,21µM*,-5%,?,?,i,-1%
Cc1ccc(C(=O)Nc2ccc3c(c2)CCC3)o1,-4%,7%,?,0%,i,-6%
CCn1cc([N+](=O)[O-])c(C(=O)Nc2ccn(Cc3ccccc3)n2)n1,-4%,5%,i,-6%,i,1%
Cc1cc2cc(C#N)c(SCC(=O)Nc3nonc3C)nc2cc1C,15µM*,-21%,i,?,i,4%
SMILES,MCF10A rereplic,RGS4 inhibitor,KB-V1 MDR tox,SW480 rereplic,KB-3-1 cytotox,PTAP TSG101 blk
N#C/C(=N\Nc1cccc(Cl)c1)C(=O)c1ccccc1,?,0%,?,-1%,16µM*,-6%
OC(CCN1CCC2CCC(C2)C1)c1ccc(Br)cc1 (stereo unspecified),17%,-8%,i,15µM*,?,-2%
Cc1ccccc1CN1C(=O)/C(=C\c2ccc(C(=O)NCCN3CCOCC3)cc2)Sc2ccccc21,21µM*,-14%,i,?,i,-6%
COc1ccc(C(=O)NCC(=O)N2CCN(c3ccccc3)CC2)cc1,0%,8%,?,-3%,i,0%
Cn1c(CCN2CCN(c3ccccn3)CC2)nc2cc(NS(=O)(=O)c3ccc(Cl)cc3)ccc21,?,-4%,i,?,?,-7%
COc1cc2ccccc2cc1C(=O)N(CCN(C)C)c1nc2ccc(Br)cc2s1,?,34%,?,23µM*,?,-4%
CCOc1ccc(CN(C)c2ccc(S(=O)(=O)N3CCN(C)CC3)cc2[N+](=O)[O-])cc1OC,?,6%,2.3µM*,-5%,7.3µM*,-1%
CCCOc1cccc(C(=O)Nc2ccc(CN3CCOCC3)cc2)c1,21µM*,-26%,i,28%,i,3%
COc1ccc(Br)cc1CNC(=O)C1CCN(c2nnc(-n3cccc3CNc3ccc(C)cc3)s2)CC1,nt,21%,nt,nt,nt,nt
COc1ccc(C(=O)c2c(N)c(C(=O)Nc3cccc(OC)c3)c3ccccn23)cc1,nt,4%,i,nt,i,nt
CCCCC(CC)CNC(=O)c1ccc2c(=O)n(CCOC)c(=O)[nH]c2c1 (stereo unspecified),nt,32%,i,nt,i,nt
COc1ccc(Oc2nc(-c3ccncc3)nc3ccccc23)cc1,4%,-4%,i,0%[9.22 µM],i,-3%
CC(/C=N/N1CCN(c2ccccc2)CC1)=C\c1ccccc1,2%,-3%,i,-2%,i,-4%
Cc1cc(NC(=O)CN(C)CC(=O)Nc2ccc(F)c(F)c2F)no1,-5%,15%,?,-10%,i,-1%
Cc1nc2sc(C(=O)N(C)Cc3ccccc3)c(NC(=O)c3ccccc3)c2c(C)c1Cl,nt,-3%,i,nt,i,nt
CC(=O)c1ccc(NC(=O)CCc2c(C)nc3c(c(C)nn3-c3ccc(C)cc3)c2C)cc1,nt,24%,nt,nt,nt,nt
CS(=O)(=O)c1ncc(Cl)c(C(=O)Nc2ccc(OC(F)F)cc2)n1,5.2µM*,?,?,1.8µM*,?,1%
Nc1nc2ccccc2n1/N=C/c1cccnc1,3%,-43%,i,-2%,i,-3%
CCOC(=O)C1=C(N)Oc2cc(O)ccc2C1c1cccc([N+](=O)[O-])c1 (stereo unspecified),8.2µM*,-33%,?,?,?,0%
O[C@H]1C[C@H](c2ccccc2)N(CC2CCCCC2)C[C@@H]1n1cc(C2CC2)nn1,nt,nt,i,nt,?,nt
COc1ccccc1-c1nnc(NC(=O)c2ccc3c(c2)OCO3)s1,?,16%,6.5µM*,5.8µM*,5.8µM*,0%
COc1ccc(S(=O)(=O)N2c3ccccc3OCC2c2ccccc2)cc1 (stereo unspecified),5.8µM*,34%,5.8µM*,3.7µM*,8.2µM*,-3%
